HCV inhibitor: HCV inhibition; Huh7.5.1 HCVcc-Cre infection, luciferase reporter, 44 h; Potency, µM (top dose mostly 41.8 µM), actives largely listed as inhibitors; hit rate 3.4% among 340,000; AID 651820
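Infectious HCV cell culture screen: compound-treated cells (1,000/well, pre-plated 4 h) are infected with HCVcc-Cre at roughly 0.5 moi and grown 44 h. Infection is quantified by luciferase signal after 15 min substrate incubation at room temperature.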
CHX counter: counter-screen hit for Shiga toxin inhibitors, cycloheximide | cell reporter, cycloheximide protein synthesis inhibition counterscreen | hit rate 12% among 300,000 | max response, %; in the data active means max response mostly above about 13%, no sharp cut-off; inactive means mostly below about 14%; further: read at 38.3 µM for the half of the compounds with a filed dose
AMA1-RON2 inh: AMA1-RON2 (P. falciparum) interaction inhibition; AlphaScreen AMA1-biotinylated RON2 peptide binding; Potency, µM (series often up to 58.2 µM), actives largely listed as inhibitors; hit rate 0.2% among 360,000; AID 720542; further: nearly all actives have a fitted effect of over 45% in size
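AMA1 (3D7) with his tag at 25 nM final met compounds first, then biotinylated RON2 peptide at 25 nM; detection used donor plus acceptor beads, 10 µg/mL apiece, read by AlphaScreen after 30 min at room temperature.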
Pf growth 96h: P. falciparum growth inhibition at 96 hours; AID 504834; Potency, µM (highest dose often 28.7 µM), hits mostly inhibitors; hit rate 6.9% among 320,000; P. falciparum luciferase reporter growth, 96 h
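Erythrocytes infected with luciferase-expressing P. falciparum were dispensed at 2% hematocrit and 0.05% parasitemia (final), then incubated with compounds 96 hours at 37 C in 5% CO2. Luminescence after detection reagent addition reported growth.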
Pf growth 48h: inhibits P. falciparum growth in the first generation, 48 h. Potency, µM (top dose mostly 28.7 µM), actives largely listed as inhibitors. AID 504832. hit rate 5.9% among 310,000. P. falciparum luciferase growth in erythrocytes, 48 h
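Cell-based growth assay: transgenic P. falciparum expressing firefly luciferase, cultured in red cells within RPMI 1640 containing 0.5% w/v Albumax, 24 mM bicarbonate and gentamycin. A drop in luciferase activity indicates inhibition.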
Shiga toxin inh: inhibitors of Shiga toxin in Vero cells; Vero cells, Shiga toxin protein synthesis inhibition reporter; inhibition, % at 38.7 µM; hit rate 9.2% among 290,000; AID 2315; in the data active means inhibition mostly above about 28%, no sharp cut-off; inactive means mostly below about 43%
A number is an active result; – = inactive; ? = inconclusive; · = no result given; [ ] = dose if it differs, or a comment. The list is not random: actives were taken first. Their share in the collection is about 21%. Unless noted, the call rests on the fitted dose curve; in most records, active means well fitted curve in the direction sought with a large enough effect; inconclusive means small, poorly fitted or top-dose-only effect, or another doubt; inactive means no such curve, though single readings can be large; an effect the other way counts as inactive or inconclusive.

SMILES	HCV inhibitor	CHX counter	AMA1-RON2 inh	Pf growth 96h	Pf growth 48h	Shiga toxin inh
Cc1cc(NC(=O)COc2coc(CN3CCN(c4ccccc4)CC3)cc2=O)no1	–	·	–	?	?	·
COC(=O)C1=C(C(=O)OC)[C@]2([C@H]3CC=CCN[C@@H](Cc4ccccc4)C(=O)N3Cc3ccccc3)C=C[C@H]1O2	?	·	–	·	·	·
O=[N+]([O-])c1cccc(C2(O)COc3ccccc3O2)c1 (centres undefined)	–	–	–	–	–	–
COc1ccc(C2C3=C(N=C4SCC(=O)N42)c2ccccc2CC3)cc1OC (centres undefined)	–	–	–	–	2.3µM	–
Cc1ccc([N+](=O)[O-])cc1NC(=S)NCCc1ccccc1	–	–	–	13µM	–	–
CCOC(=O)C1CCCN(C(=O)COc2ccc(C(=O)c3ccc(F)cc3)cc2)C1 (centres undefined)	13µM	·	–	·	·	·
O=C(CN1C(=O)NC2(CCCC2)C1=O)N1CCN(S(=O)(=O)c2ccccc2Br)CC1	–	–	–	–	–	–
COc1ccc(-c2cc(=O)c3c(OC)c(OC)c(OC)c(OC)c3o2)cc1	10µM	·	–	·	·	·
O=C(Nc1nnc(-c2ccco2)s1)C1CC1	–	22.8	?	–	–	31.0
O=C(c1cc2c(=O)n3ccccc3nc2s1)N1CCN(Cc2ccccc2)CC1	–	–	–	–	–	–
COc1ccc(CCCNC(=O)C2(C)Cc3c(-c4ccc(C(N)=O)cc4)ccnc3O2)cc1 (centres undefined)	·	·	–	·	·	·
CC1=NN(c2ccccc2)C(=O)C1N=Nc1cccc(O)c1 (centres undefined)	?	43	–	–	–	86
COc1ccccc1-n1c(SCC(=O)N2CCOCC2)nc2ccccc2c1=O	?	–	–	–	–	–
CC(=O)C1=NN(c2ccc(Cl)cc2)C(c2ccc3c(c2)OCO3)N(C(C)=O)N1C (centres undefined)	?	–	–	11.7µM	11.7µM	–
COc1ccc(-c2csc(NC(=O)CN3C(=O)C4CC=CCC4C3=O)n2)cc1 (centres undefined)	?	·	–	–	–	·
Cc1ccccc1CN(c1ccc(C(=O)N/N=C/c2ccc(OCC(N)=O)cc2)cc1)S(C)(=O)=O	–	–	–	–	?	–
CC[C@@]1(C(=O)OC)N[C@H](CN(C)S(=O)(=O)c2ccc(-c3ccccc3)cc2)[C@@H]2C(=O)N(Cc3ccccc3)C(=O)[C@@H]21	–	·	–	·	·	·
CCCCC(C)/C=C(C)/C=C(\C)C(=O)NC1=CC(O)(/C=C/C=C/C=C/C(=O)NC2=C(O)CCC2=O)C2OC2C1=O (centres undefined)	·	–	·	·	·	–
O=C(Nc1ccc(Cl)cc1)c1cccc(S(=O)(=O)Nc2ccccn2)c1	·	–	–	13µM	–	–
CCc1ccc(CN2CCC(n3nccc3NC(=O)c3ccc4c(c3)OCO4)CC2)cc1	?	–	–	?	?	–
CC1CCC(C(C)C)C(OC(=O)CSc2n[nH]c(=O)[nH]c2=O)C1 (centres undefined)	?	–	–	13µM	–	–
CCC1OC(=O)C[C@H](O)C(C)[C@@H](O[C@@H]2OC(C)C(O)C(N(C)C)C2O)C(CCN2CC(C)CC(C)C2)CC(C)C(=O)/C=C/C(C)=C\[C@@H]1COC1OC(C)C(O)C(OC)C1OC (some centres undefined)	·	·	·	3.79µM	?	·
O=C(NC1CCCCC1)C1c2ccccc2OCC(=O)N1CCc1c[nH]c2ccccc12 (centres undefined)	·	·	–	·	·	·
O=C1CSC(=O)N1CC(O)COc1ccc(Cl)cc1 (centres undefined)	–	39	–	–	–	86
COc1ccc([N+](=O)[O-])cc1NC(=O)CSCc1ccccc1	–	–	–	?	–	–
SMILES	HCV inhibitor	CHX counter	AMA1-RON2 inh	Pf growth 96h	Pf growth 48h	Shiga toxin inh
COC(=O)[C@@]12C[C@@H](CC(=O)N3CCSCC3)C(=O)N(Cc3ccco3)C1=CCC(C)(C)C2	·	·	–	·	·	·
Cc1ccccc1CNC(=O)CCC(=O)N1CCOc2ccc(Cl)cc21	–	–	–	?	–	–
CC(C)Sc1nnc(NC(=O)c2ccco2)s1	–	34.7	–	–	–	113.5
COC(=O)[C@]12CCCCC=C1N(CCc1ccc(OC)c(OC)c1)C(=O)[C@H](CC(=O)NCc1cccc(C(F)(F)F)c1)C2	·	·	–	·	·	·
CCCC(=O)Nc1nc(-c2ccccc2)ns1	–	85.7	–	–	–	27.5
C[C@@H]1C[C@@H]2[C@H]([C@H]3C=C(COC(=O)c4ccccc4)[C@@H](O)[C@]4(O)[C@@H](O)C(OC(=O)c5ccccc5)=C[C@@]14C3=O)C2(C)C	·	–	·	·	·	24

Assay outcomes from PubChem BioAssay.
